Tau fibril FP: qHTS for Inhibitors of Tau Fibril Formation, Fluorescence Polarization | Microtubule-associated protein tau (Homo sapiens), P10636 | K18 P301L tau heparin fibrillization, Alexa594 FP, 6 h | Potency, µM (top dose mostly 57.7 µM), most hits filed as inhibitors | 280,000 compounds, 0.39% hits | AID 1468, 2008; active = well fitted curve in the direction sought with a large enough effect; inconclusive = small, poorly fitted or top-dose-only effect, or another doubt; inactive = no such curve, though single readings can be large; an effect the other way counts as inactive or inconclusive; also: nearly all actives have a fitted effect of over 55% in size
Target sequence (P10636 561-689 P618L limits assumed): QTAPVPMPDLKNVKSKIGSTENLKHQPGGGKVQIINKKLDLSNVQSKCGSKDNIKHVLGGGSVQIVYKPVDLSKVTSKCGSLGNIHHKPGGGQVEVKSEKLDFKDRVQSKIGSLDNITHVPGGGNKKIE
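K18 P301L tau (15 uM unlabeled/0.24 uM Alexa 594-labeled, final) + compound + heparin 20 uM final; 100 mM NaOAc pH 7; 6 hr 37 C; ThT 30 uM final added, 1 hr RT; FP ex 555/em 632 nm.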
ALDH1A1 block: qHTS Assay for Inhibitors of Aldehyde Dehydrogenase 1 (ALDH1A1). Potency, µM (series often up to 75.3 µM), actives largely listed as inhibitors. 220,000 compounds, 7.3% hits. Purified ALDH1A1, NADH fluorescence, propionaldehyde substrate
HPGD block: qHTS Assay for Inhibitors of HPGD (15-Hydroxyprostaglandin Dehydrogenase); 15-hydroxyprostaglandin dehydrogenase [NAD(+)] (Homo sapiens), P15428; purified HPGD, NADH fluorescence kinetic, PGE2 substrate; Potency, µM, hits mostly inhibitors; 150,000 compounds, 4.3% hits; AID 894, 2007
Target sequence (P15428 whole entry, looked up): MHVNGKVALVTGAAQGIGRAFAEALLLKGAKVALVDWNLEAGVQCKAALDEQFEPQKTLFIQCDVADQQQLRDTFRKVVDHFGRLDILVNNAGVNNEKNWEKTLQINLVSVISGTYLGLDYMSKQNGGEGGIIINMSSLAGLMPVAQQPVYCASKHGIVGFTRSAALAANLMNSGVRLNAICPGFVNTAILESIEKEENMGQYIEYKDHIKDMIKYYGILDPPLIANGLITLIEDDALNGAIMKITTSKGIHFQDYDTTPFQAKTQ
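NADH formation kinetics: reaction with 30 uM PGE2 and 1 mM NAD+ (final), 20 nM enzyme, Tris-HCl pH 8 with Tween 20, after 15 min compound preincubation at room temperature. Fluorescence change, last versus first of five reads.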
Tau ThT inhib: qHTS for Inhibitors of Tau Fibril Formation, Thioflavin T Binding. recombinant tau K18 P301L, heparin-induced fibrillization, ThT fluorescence. Potency, µM (top dose mostly 57.4 µM), usual class: inhibitors. 270,000 compounds, 2.1% hits. AID 1460, 2008; active = well fitted curve in the direction sought with a large enough effect; inconclusive = small, poorly fitted or top-dose-only effect, or another doubt; inactive = no such curve, though single readings can be large; an effect the other way counts as inactive or inconclusive; also: nearly all actives have a fitted effect of over 55% in size
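Using a mix of unlabeled (15 uM) and Alexa 594-labeled (0.24 uM) tau K18 P301L, heparin-triggered fibrillization over 6 hr at 37 C was scored by ThT fluorescence.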
KDM4E inh: qHTS Assay for Inhibitors of Human Jumonji Domain Containing 2E (JMJD2E); Lysine-specific demethylase 4E (Homo sapiens), B2RXH2; JMJD2E catalytic domain, FDH-coupled NADH fluorescence (FDH is formaldehyde dehydrogenase); Potency, µM (doses to about 57.1 µM), usual class: inhibitors; 230,000 compounds, 1.6% hits; AID 2147, 2009; also: nearly all actives have a fitted effect of over 50% in size
Target sequence (B2RXH2 1-337 limits assumed): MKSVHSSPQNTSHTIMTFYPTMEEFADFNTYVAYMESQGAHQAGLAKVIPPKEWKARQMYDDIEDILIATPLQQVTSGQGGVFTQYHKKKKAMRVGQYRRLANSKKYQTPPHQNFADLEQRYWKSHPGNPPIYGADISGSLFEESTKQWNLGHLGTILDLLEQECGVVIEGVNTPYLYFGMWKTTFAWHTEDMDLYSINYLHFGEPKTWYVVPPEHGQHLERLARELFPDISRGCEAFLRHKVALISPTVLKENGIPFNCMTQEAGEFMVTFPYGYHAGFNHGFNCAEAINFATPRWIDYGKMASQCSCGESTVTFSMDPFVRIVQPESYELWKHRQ
Tau fluor counter: Counterscreen qHTS for Inhibitors of Tau Fibril Formation, Fluorescence Polarization; tau K18 P301L (four-repeat tau fragment) Alexa594 fluorescence, heparin fibrillization; Potency, µM (series often up to 57.7 µM); 280,000 compounds, 0.93% hits; AID 1463, 2008; active = well fitted curve in the direction sought with a large enough effect; inconclusive = small, poorly fitted or top-dose-only effect, or another doubt; inactive = no such curve, though single readings can be large; an effect the other way counts as inactive or inconclusive; also: nearly all actives have a fitted effect of over 55% in size
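Human K18 P301L tau (15 uM unlabeled plus 0.24 uM Alexa 594-labeled, final) in 100 mM sodium acetate pH 7 was mixed with compound and 20 uM heparin and incubated 6 hr at 37 C.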
Of the large screens only hits and unclear results are named; the others gave an inactive call; [ ] = remark or other dose. An excerpt weighted towards active compounds, which were near 9.9% of everything screened. Unless noted, calls follow the shape of the dose curve; as a rule, active = well fitted inhibition curve with a large enough effect (not every such curve was filed as active); inconclusive = small, poorly fitted or top-dose-only effect, or another doubt; inactive = no such curve, though single readings can be large or run the other way.

Cc1cc(/C=C2\SC(=S)N(C)C2=O)c(C)n1-c1ccc(O)cc1	Tau fibril FP inconclusive, Tau ThT inhib 6.3µM, Tau fluor counter 8.9µM[quencher] (no result: ALDH1A1 block, HPGD block)
COC(=O)C1=C(N)c2c(F)cccc2C1(C#N)c1ccc(F)cc1 (stereo not given)	ALDH1A1 block inconclusive, KDM4E inh inconclusive
O=C(Cc1ccccc1)NCCc1cccc(Cl)c1	ALDH1A1 block inconclusive, HPGD block 10µM
Cc1cccc(/C=N/NC(=O)NC2CCCCC2)c1	none
FC(F)(F)c1cnc(C(c2ccccc2)c2ncn[nH]2)c(Cl)c1 (stereo not given)	none (no result: HPGD block)
CCN(CC)S(=O)(=O)c1cc(NS(=O)(=O)c2cccc(Cl)c2Cl)ccc1C	ALDH1A1 block 7.9µM
COc1ccc(C(=O)N2CCN(c3nnnn3-c3ccccc3)CC2)cc1OC	ALDH1A1 block 16µM
CC(=O)N1CCCC1c1nc2ccccc2n1Cc1cc(C)ccc1C (stereo not given)	none (no result: ALDH1A1 block, HPGD block, KDM4E inh)
Cc1ccccc1NS(=O)(=O)c1nnc(NC(=O)c2ccco2)s1	Tau ThT inhib inconclusive, Tau fluor counter inconclusive (no result: ALDH1A1 block, HPGD block, KDM4E inh)
CC(=O)c1ccc(NC(=O)CO/N=C(\C)c2cccs2)cc1	none
O=S(=O)(NCc1cn2ccsc2n1)c1cccs1	none
COc1ccc(-n2c(C)cc(/C=C3\SC(=S)N(Cc4ccco4)C3=O)c2C)cc1	ALDH1A1 block 0.63µM, Tau ThT inhib inconclusive, Tau fluor counter inconclusive
CC1=C(C(=O)Nc2ccc(C)cc2C)C(c2ccc(O)cc2)n2nnnc2N1 (stereo not given)	none (no result: ALDH1A1 block, HPGD block, KDM4E inh)
CN(CC(CC(=O)Nc1nncs1)c1ccccc1)S(=O)(=O)c1ccccc1 (stereo not given)	ALDH1A1 block 8.9µM
CCOc1ccccc1NS(=O)(=O)c1cn(C)c(=O)n(C)c1=O	none (no result: ALDH1A1 block, HPGD block, Tau ThT inhib)
O=C(NCC1CCCO1)c1ccc(C(=O)NCC2CCCO2)cc1 (stereo not given)	none
O=C(CCC(=O)N(CC(=O)NC1CCCC1)C1CCCCC1)Nc1ccccn1	none (no result: HPGD block)
Oc1cccc(Oc2ncc(C(F)(F)F)cc2Cl)c1	none (no result: HPGD block)
COc1ccc(-c2nn(C)c3sc(C(=O)NCc4ccco4)cc23)cc1OC	ALDH1A1 block inconclusive, HPGD block inconclusive, KDM4E inh inconclusive
CCOC(=O)c1cc(-c2ccccc2)n(-c2cccc(C(=O)Nc3ccc(OCC)cc3)c2)c1C	none (no result: ALDH1A1 block, HPGD block, KDM4E inh)
Cc1c(N=C(N)/N=C(\N)Nc2ccc(Br)cc2)c(=O)n(-c2ccccc2)n1C	none
Cc1cccc(NC(=O)CSc2nc3c([nH]c4ccccc43)c(=O)n2-c2ccc(F)cc2)c1C	none (no result: ALDH1A1 block, HPGD block, KDM4E inh)
CC1CCCCN1c1nnc(N)s1 (stereo not given)	ALDH1A1 block inconclusive, HPGD block inconclusive
CCC(=O)/C=C1/Sc2ccccc2N1CC	ALDH1A1 block 3.5µM, HPGD block 28µM, Tau ThT inhib inconclusive
C=CCn1c(CSCc2ccccc2)nnc1SCC(=O)N1CCN(c2ccccc2)CC1	ALDH1A1 block 0.79µM (no result: HPGD block)
CCN(CC)S(=O)(=O)c1ccc(C(=O)NCCSc2c[nH]c3ccccc23)cc1	ALDH1A1 block inconclusive, Tau ThT inhib inconclusive, Tau fluor counter inconclusive
CCn1c(SCC(=O)N2CCN(c3ccccc3)CC2)nc2c(c1=O)SC(C)C2 (stereo not given)	ALDH1A1 block 2.2µM
N#CC1=C(N)SC(N)=C(C#N)C1c1cccc(Oc2ccccc2)c1	ALDH1A1 block 10µM, HPGD block 22µM, Tau ThT inhib inconclusive, Tau fluor counter inconclusive
CC(C)(C)OC(=O)N1CCC(c2c(C(=O)NCc3cccc(Cl)c3)cnn2-c2ccc(F)cc2)CC1	none (no result: ALDH1A1 block, HPGD block, KDM4E inh)
Cc1ccc(Oc2c(C(N)=O)cc([N+](=O)[O-])cc2[N+](=O)[O-])cc1	Tau fibril FP inconclusive, ALDH1A1 block inconclusive, Tau ThT inhib 8.9µM, Tau fluor counter inconclusive
COc1cc(-c2nnc(SCC(=O)N3c4ccccc4Sc4ccccc43)o2)cc(OC)c1OC	none
CCC(=O)N(CC)C1=C(O)c2ccccc2C(=O)C1=O	Tau fibril FP inconclusive, ALDH1A1 block 22µM, HPGD block 13µM, Tau ThT inhib 16µM, Tau fluor counter inconclusive
CC1CCN(c2c(NCc3ccc(C(=O)NCc4ccco4)cc3)c(=O)c2=O)CC1	HPGD block 11µM
COCCCNC(=O)CN(C1CCCCC1)S(=O)(=O)c1ccc(C)cc1	ALDH1A1 block 14µM
COc1ccc(N2C(=O)CC(N3CCCC4CCCCC43)C2=O)cc1 (stereo not given)	ALDH1A1 block 8.9µM
COc1ccc(CNC(=O)CCSCc2cccc(Cl)c2)c(OC)c1	ALDH1A1 block inconclusive, HPGD block 28µM
CCCC(C(=O)NC1CCCCC1)N(Cc1ccco1)C(=O)CNS(=O)(=O)c1ccccc1 (stereo not given)	ALDH1A1 block 10µM
CCOC(=O)N1CCN(C(=O)c2ccc3c(=O)n(CC4CCCO4)c(=S)[nH]c3c2)CC1 (stereo not given)	ALDH1A1 block 14.1µM
COc1cccc(Nc2nc(-c3ccccc3)c3cc(C)ccc3n2)c1	Tau ThT inhib inconclusive, Tau fluor counter inconclusive (no result: ALDH1A1 block, HPGD block, KDM4E inh)
CN(C)c1ccc(-c2nc3ccccn3c2/N=C/c2ccc(Br)cc2)cc1	Tau fibril FP inconclusive, ALDH1A1 block inconclusive, Tau ThT inhib 14.1µM, Tau fluor counter inconclusive
Nc1cc(S(=O)(=O)O)ccc1O	ALDH1A1 block inconclusive (no result: Tau fibril FP, Tau ThT inhib, KDM4E inh, Tau fluor counter)
Cc1cc(Br)ccc1NC(=O)CCNS(=O)(=O)c1cccc2nonc12	none (no result: ALDH1A1 block, HPGD block, KDM4E inh)
